Test results published in PubChem BioAssay AID504766 (The Scripps Research Institute Molecular Screening Center, 2011).
The whole screen tested about 340,000 compounds, of which about 3,400 (1%) were called active.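 The calls were made as follows: active = inhibition above the mean over all tested compounds plus 3 SD (cut at about 4.2% in these data); inactive = the rest.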 Shown is part of a subset that was picked to be rich in actives.

Molecular target: Nuclear receptor subfamily 0 group B member 1 (Homo sapiens) (UniProt P51843)
Assay: relief of DAX1 transcriptional repression – cell-based, HEK293, Gal4-DAX1, luciferase luminescence, primary screen (AID 504766);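 also: 0% = DAX1-transfected cells with DMSO and 100% = empty-vector control cells with DMSO; inhibition shows as a rise in luminescence from relieved DAX1 repression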
Details: HEK293 Gal4-DAX1 luciferase reporter, at 6.75 µM, hits give high values

Nuclear receptor subfamily 0 group B member 1 (Homo sapiens), sequence (P51843 207-470 limits assumed): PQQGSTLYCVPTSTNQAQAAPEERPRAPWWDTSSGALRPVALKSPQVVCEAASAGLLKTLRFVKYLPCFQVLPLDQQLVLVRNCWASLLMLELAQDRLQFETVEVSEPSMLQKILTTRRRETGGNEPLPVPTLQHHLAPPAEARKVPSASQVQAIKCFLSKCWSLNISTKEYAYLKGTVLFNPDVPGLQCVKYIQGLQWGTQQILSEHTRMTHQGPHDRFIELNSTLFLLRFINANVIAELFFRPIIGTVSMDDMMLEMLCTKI

Structure (SMILES)	inhibition
N=c1ccccn1Cc1ccccc1	4.71% (active)
COc1cc2nc(N3CCN(C(=O)[C@@H]4CCCO4)CC3)nc(N)c2cc1OC	-1.49% (inactive)
COC(=O)C1=C(c2ccc(F)cc2F)C[C@@H]2CC[C@H]1N2C(=O)NC1CC1	1.3% (inactive)
CCC(C)n1c(O)c(/C=N/Nc2nc3c(c(=O)n(C)c(=O)n3C)n2C)c(=O)[nH]c1=S (stereo not given)	4.71% (active)
O=C(CCC(=O)N1C[C@H]2C[C@@H](C1)c1cccc(=O)n1C2)NCc1ccccc1C(F)(F)F	0.36% (inactive)
Fc1ccc(C2N3CCCN23)cc1 (stereo not given)	6.8% (active)
CC/C(=N\NC(=O)c1ccccc1O)c1c(O)n(Cc2ccccc2)c(=O)[nH]c1=O	4.6% (active)
C[C@]12CC[C@H](O)CC1=C([N+](=O)[O-])CC1C2CC[C@@]2(C)C1CC[C@@H]2O (stereo not given in full)	0.51% (inactive)
CN1CCc2cc3c(cc2[C@H]1[C@@H]1OC(=O)c2c1ccc1c2OCO1)OCO3	1.17% (inactive)
O=C(c1ccccc1[N+](=O)[O-])N1CCC2(CC1)OCCO2	5.98% (active)
O=C(N/N=C/c1c(O)n(Cc2ccccc2)c(=O)[nH]c1=O)c1ccccc1	0.57% (inactive)
O=C(NCC1=C(c2ccc3ccccc3c2)C[C@@H]2CC[C@H]1N2Cc1ccco1)c1cccs1	0.9% (inactive)
CNCC(O)c1cc(F)c(OCc2ccccc2)c(OCc2ccccc2)c1F (stereo not given)	-0.1% (inactive)
Cc1nc2ccccn2c1P(=S)(N1CCCCC1)N1CCCCC1	-0.88% (inactive)
C=Cn1ccnc1P(=S)(c1cc(N(CC)CC)ns1)c1nccn1C=C	0.78% (inactive)
CC1C(=O)OC2CCN3CC=C(COC(=O)C(C)(O)C1(C)O)C23 (stereo not given)	6.45% (active)
COc1ccc(-c2nn(CCC#N)cc2C(=O)O)cc1	0.78% (inactive)
CC(=O)OC1C2(CC3N4C(=O)C5(CO)SSC4(CC31O)C(=O)N5C)OC(C)C(C)(C)C2=O (stereo not given)	-6.61% (inactive)
CC(C(=O)Nc1ccc(Cl)cc1Cl)N1CC=C(c2ccccc2)CC1 (stereo not given)	0.95% (inactive)
COC(=O)C1=C(c2ccc3ccccc3c2)C[C@@H]2CC[C@H]1N2C(=O)NCCO	-0.02% (inactive)
CN(C)c1nc(N(C)C)nc(N(C#N)CCCl)n1	-0.78% (inactive)
CC(=CCOc1ccc2ccc(=O)oc2c1)C1=CC(=O)C(C)(C)O1	-1.41% (inactive)
Cc1ccc(OC(=O)N(C)C[C@@H]2OCc3cnnn3CCCC(=O)N([C@H](C)CO)C[C@@H]2C)cc1	1.2% (inactive)
CN(C)CC1CCCCC1OC(=O)c1ccc(Cl)c(Cl)c1 (stereo not given)	1.17% (inactive)
O=C(c1cc(-c2ccncc2)nc2ccccc12)N1CCC2(CC1)OCCO2	1.03% (inactive)
O=C1NC(=O)C(CCOc2ccccc2)(CCc2ccccc2)C(=O)N1	-0.23% (inactive)
Cc1cccc(NC(=O)N2CC3CC(C2)c2cccc(=O)n2C3)c1 (stereo not given)	-0.11% (inactive)
O=C(c1cc(S(=O)(=O)N2CCOCC2)ccc1F)N1CCC2(CC1)OCCO2	0.34% (inactive)
CCC(=NCc1ccco1)c1c(O)n(Cc2ccccc2)c(=O)[nH]c1=O	-0.6% (inactive)
COC(=O)C1=C(c2cccc(OCc3ccccc3)c2)C[C@@H]2CC[C@H]1N2C(=O)NCc1ccc(Br)cc1	-1.05% (inactive)
